Assay outcomes: PubChem BioAssay, National Center for Advancing Translational Sciences (NCATS)
Compounds with a hit are over-represented: about 3.1% of the library has one in this group of screens.
PLK1 PBD inh: PLK1 (human) polo-box domain binding inhibition; P53350; Plk1 PBD binding of FITC phosphopeptide, fluorescence polarization; Potency, µM, inactives show max response, negative = inhibition, most hits filed as inhibitors; 2.8% of 360,000 active; AID 720504; further: potency means the concentration at half of the fitted maximal effect; series mostly up to about 57 µM; on the % scale 0 is the no-effect control and ±100 the full control effect; nearly all actives have a fitted effect of over 65% in size
TSHR antagonist: human thyrotropin receptor antagonism; P16473; TSHR-expressing cells, TSH-stimulated cAMP HTRF, 2 h; hits give low values; activity change, negative = inhibition, % at 11.5 µM; 0.2% of 330,000 active;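 active means activity change below a set negative limit, meaning inhibition stronger than a set level, cut at about -70% in these data; inconclusive means activity change between two set negative limits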; further: on the % scale 0 is the no-effect control and ±100 the full control effect
Target sequence (P16473 whole entry, looked up): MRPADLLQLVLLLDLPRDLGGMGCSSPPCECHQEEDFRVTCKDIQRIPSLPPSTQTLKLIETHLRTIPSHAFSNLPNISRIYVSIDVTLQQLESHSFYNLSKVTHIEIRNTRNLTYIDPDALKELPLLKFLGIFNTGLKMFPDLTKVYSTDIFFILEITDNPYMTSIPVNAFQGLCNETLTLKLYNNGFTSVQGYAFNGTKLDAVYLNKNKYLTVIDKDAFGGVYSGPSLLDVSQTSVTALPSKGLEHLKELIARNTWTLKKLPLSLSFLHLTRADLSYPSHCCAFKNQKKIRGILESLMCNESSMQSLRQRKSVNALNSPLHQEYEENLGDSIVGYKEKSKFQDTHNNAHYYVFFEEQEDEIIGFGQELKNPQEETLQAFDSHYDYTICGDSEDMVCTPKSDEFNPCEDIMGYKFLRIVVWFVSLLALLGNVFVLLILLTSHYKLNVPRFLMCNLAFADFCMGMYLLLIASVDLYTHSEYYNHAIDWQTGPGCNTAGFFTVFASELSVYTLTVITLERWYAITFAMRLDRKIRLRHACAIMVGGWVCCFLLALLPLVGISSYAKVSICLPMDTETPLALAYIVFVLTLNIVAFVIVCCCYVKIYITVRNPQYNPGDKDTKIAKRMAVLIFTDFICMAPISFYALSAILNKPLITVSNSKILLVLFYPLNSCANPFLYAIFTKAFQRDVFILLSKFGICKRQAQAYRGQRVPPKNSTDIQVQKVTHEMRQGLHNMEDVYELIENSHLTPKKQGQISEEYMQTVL
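Competitive HTRF cAMP read-out (cryptate anti-cAMP antibody, cAMP-d2; 30 min, room temperature) in freshly harvested TSHR cells. Compounds added before TSH at EC80 (4nM final), followed by 2 hours' incubation at 37 deg C.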
PTAP TSG101 blk: blocks PTAP/TSG101 interaction to inhibit HIV-1 budding | AID 493005 | 340,000 tested, under 10 active | Q99816 | Potency, µM (top dose mostly 115 µM), inactives show at the top dose activity change, negative = inhibition, actives largely listed as inhibitors | Fluorescence polarization, FITC-PTAP peptide / Tsg101 binding; active means well fitted inhibition curve with a large enough effect in the main read-out, with a control signal flat, not every such curve was filed as active; inconclusive means small, poorly fitted or top-dose-only effect, or effect the other way, or a change in a side signal; inactive means no such curve, though single readings can be large or run the other way; further: potency means the concentration at half of the fitted maximal effect; % of control where 0% means no effect
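Steps: Tsg101 binding domain dispensed (10 uM final), compounds pinned in DMSO, FITC-labeled PTAP-motif peptide added (50 nM final); after 20 min binding at room temperature, polarization measured.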
uPA generation: blocks generation of uPA at the cell surface; AID 540303; 0.31% of 330,000 active; Potency, µM (series often up to 38.3 µM), for inactives: top-dose activity change, negative = inhibition, usual class: inhibitors; cell surface uPA generation assay, qHTS; active means well fitted inhibition curve with a large enough effect; inconclusive means small, poorly fitted or top-dose-only effect; inactive means no such curve, though single readings can be large or run the other way; tested in mouse RAW 264.7 cells; further: potency means the concentration at half of the fitted maximal effect; on the % scale 0 is the no-effect control and ±100 the full control effect; nearly all actives have a fitted effect of over 55% in size
VDR inhibitor: blocks the human vitamin D receptor. P11473. VDR-SRC2-3 peptide fluorescence polarization, 2 h. Potency, µM, for the others: max response, negative = inhibition, most hits filed as inhibitors. 0.93% of 400,000 active; further: potency means the concentration at half of the fitted maximal effect; on the % scale 0 is the no-effect control and ±100 the full control effect
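Fluorescence polarization assay of small-molecule disruption of VDR binding to coregulator peptide SRC2-3. Compounds and controls pin-transferred, then read after 2 h incubation at ambient room temperature.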
* hit, by the source's call. Unless noted, the call rests on the fitted dose curve; in most records, active means well fitted curve in the direction sought with a large enough effect; inconclusive means small, poorly fitted or top-dose-only effect, or another doubt; inactive means no such curve, though single readings can be large; an effect the other way counts as inactive or inconclusive.

Results for O=C(COC(=O)/C=C/c1ccccc1[N+](=O)[O-])NC1CCS(=O)(=O)C1 (centres undefined) ?
PLK1 PBD inh: -8.6%; TSHR antagonist: -4.5; PTAP TSG101 blk: -11.4%; uPA generation: -0.4%; VDR inhibitor: -6.7%

Results for O=c1c(-c2cc(F)cc(F)c2)nc2cncnc2n1Cc1ccc(F)cc1 ?
VDR inhibitor: -12.8%

Results for N#Cc1ccccc1NC(=O)C(=O)NCCCN1CCCC1=O ?
PLK1 PBD inh: -8.1%; TSHR antagonist: 3.6; PTAP TSG101 blk: -3.9%; uPA generation: 8.2%; VDR inhibitor: -14.9%

What do the screens show for `Cc1occc1-c1nnc(SCC(=O)c2c[nH]c3ccccc23)n1C`?
PLK1 PBD inh: 23.8µM*; TSHR antagonist: 9.0; PTAP TSG101 blk: -7.5%; uPA generation: 0.3%; VDR inhibitor: -22.4%

What do the screens show for `Oc1ccc2ccccc2c1/C=N/c1nccs1`?
PLK1 PBD inh: 18.9µM*; TSHR antagonist: -2.6; PTAP TSG101 blk: -9.1%; uPA generation: -0.3%; VDR inhibitor: -3.2%

What do the screens show for `S=c1nc2c(n[nH]1)c1ccccc1n2CCc1ccccc1`?
PLK1 PBD inh: inconclusive; TSHR antagonist: -39.8; PTAP TSG101 blk: -3.7%; uPA generation: -4.5%; VDR inhibitor: 79.4µM*

What do the screens show for `C[C@@H]1C=CC(=O)O[C@@H]1c1ccc(C(F)(F)F)cc1`?
TSHR antagonist: 10.2

How did Cc1ccccc1NC(=O)Cn1c(=O)n(Cc2ccc3c(c2)OCO3)c(=O)c2ccc(C(=O)NC3CCCCC3)cc21 do in these assays?
VDR inhibitor: 8.3%

How did Cc1ccccc1S(=O)Cc1ccc(C(=O)NCc2ccccc2Cl)o1 (centres undefined) do in these assays?
VDR inhibitor: 15.1%

What do the screens show for `Cc1nc(NS(=O)(=O)c2ccccc2)sc1NC(=O)OCCN(C)C`?
PLK1 PBD inh: 21.2µM*; TSHR antagonist: 1.0; PTAP TSG101 blk: -2.8%; uPA generation: 2.2%; VDR inhibitor: 15.7%

What do the screens show for `O=C(O)c1ccccc1Nc1ccc([N+](=O)[O-])cc1`?
PLK1 PBD inh: -9.0%; TSHR antagonist: -1.9; PTAP TSG101 blk: -0.5%; uPA generation: -18.4%; VDR inhibitor: -7.5%

How did Cc1ccc(Cn2c(C(=O)Nc3cccc(Cl)c3)cc3sccc32)cc1 do in these assays?
VDR inhibitor: 17.1%

How did COc1ccccc1CNC(=O)c1cc2sccc2n1Cc1ccc(F)cc1 do in these assays?
VDR inhibitor: 89.1µM*

What do the screens show for `Cc1ccccc1C(=O)Nc1nc(=S)ss1`?
PLK1 PBD inh: 10.6µM*; TSHR antagonist: -25.1; PTAP TSG101 blk: -5.9%; uPA generation: 3.6%; VDR inhibitor: inconclusive

Results for CCOc1ccc(C2C=C(c3ccccc3)Nc3nnnn32)cc1 (centres undefined) ?
PLK1 PBD inh: 0.8%; TSHR antagonist: -2.3; PTAP TSG101 blk: -4.3%; uPA generation: 0.8%; VDR inhibitor: 13.0%

Results for O=C(CSC1CC(=O)N(CCc2ccccc2)C1=O)Nc1cccc(Cl)c1 (centres undefined) ?
PLK1 PBD inh: inconclusive; TSHR antagonist: -26.6; PTAP TSG101 blk: -0.8%; uPA generation: -6.4%; VDR inhibitor: 79.4µM*

Results for Cc1cc(C)c2c(=O)n(CC(=O)Nc3cccc(F)c3)sc2n1 ?
PLK1 PBD inh: 1.89µM*; TSHR antagonist: -4.3; PTAP TSG101 blk: -2.2%; uPA generation: inconclusive; VDR inhibitor: 14.1µM*

How did O=C(C[n+]1ccc(CCSc2ccc(F)cc2)cc1)c1ccccc1 do in these assays?
PLK1 PBD inh: 1.89µM*; TSHR antagonist: -0.8; PTAP TSG101 blk: 2.5%; uPA generation: 1.2%; VDR inhibitor: inconclusive

How did Cc1ccc(N2C(S)=C(C#N)C(=O)NC23CCCCC3)cc1 do in these assays?
PLK1 PBD inh: -24.5%; TSHR antagonist: 11.3; PTAP TSG101 blk: -0.9%; uPA generation: -5.5%; VDR inhibitor: 31.6µM*

What do the screens show for `CCCCn1c(N)c(N(CC(C)C)C(=O)CSC(C)C(=O)Nc2cc(C)on2)c(=O)[nH]c1=O` (centres undefined)?
PLK1 PBD inh: -2.4%; TSHR antagonist: 2.6; PTAP TSG101 blk: -0.9%; uPA generation: 5.3%; VDR inhibitor: -23.2%

What do the screens show for `CCN(CC)c1ccc(/C=C2\SC(=O)N(C(C)C)C2=O)o1`?
PLK1 PBD inh: 63.3%; TSHR antagonist: -4.8; PTAP TSG101 blk: inconclusive; uPA generation: -7.7%; VDR inhibitor: 31.6µM*

Results for COC(=O)c1sccc1NC(=O)/C=C/C(=O)O ?
PLK1 PBD inh: -14.8%; TSHR antagonist: -8.8; PTAP TSG101 blk: -3.9%; uPA generation: -0.3%; VDR inhibitor: 3.0%

How did Cc1cc(NS(=O)(=O)c2ccc(Nc3nc(-c4sc(C)nc4C)cs3)cc2)no1 do in these assays?
TSHR antagonist: 34.9

Results for COC(=O)c1ccc(OC)c(Cn2c(=O)n(-c3ccc(C)cc3)c(=O)c3c2cnn3C)c1 ?
VDR inhibitor: -7.2%

How did Cc1noc(C(=O)Nc2ccccc2C(F)(F)F)c1Cl do in these assays?
PLK1 PBD inh: 29.9µM*; TSHR antagonist: -2.9; PTAP TSG101 blk: -5.6%; VDR inhibitor: -16.3%

How did COc1ccc(C(C)=O)cc1Cn1c(C)c(C(=O)NCc2ccc(C(C)C)cc2)sc1=O do in these assays?
PLK1 PBD inh: -1.2%

Results for CC1=NOC2(C1)N(C)c1ccccc1C2(C)C (centres undefined) ?
PLK1 PBD inh: -7.3%; TSHR antagonist: 30.5; PTAP TSG101 blk: -1.8%; VDR inhibitor: 3.3%
